Assay results from PubChem BioAssay (NCATS).
Unmarked numbers belong to inactive results. Records with an inconclusive call do not appear. Entries that show only a call come without a potency. Calls of active or inactive are those of the source. Calls come from the whole dose curve; as a rule, active = well fitted curve in the direction sought with a large enough effect; inconclusive = small, poorly fitted or top-dose-only effect, or another doubt; inactive = no such curve, though single readings can be large; an effect the other way counts as inactive or inconclusive. *1 amine or outer side, *2 acyl side, *3 side chain or, on linkers, in order; H or OH if unused. Where a SMILES comes first, the peptide text is derived from it. Bridges are numbered along the chain shown (N, C = ends). [ ]: non-standard residue; d: D form. The star is where a group is joined. ξ: configuration not given here. X10 = NC1=NCCC(C(N[*:1])C(=O)[*:2])N1; ΔAla(3-NHCONH2) = NC(=O)NC=C(N)C(=O)O; ξβ3hOrn = NCCCC(N)CC(=O)*; Dap = NC[CH](N)C(=O)O

What was measured:
[1] = target: Glutathione peroxidase 1 (Homo sapiens) (UniProt P07203); assay: Primary qHTS Assay for Inhibitors of Recombinant Selenoprotein Glutathione Peroxidase 1 (GPX1) (AID 1845191); note: nearly all actives have a fitted effect of over 65% in size
Procedure, shortened: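 Recombinant GPX1 (10 nM final) was preincubated with compound for 30 min at room temperature, then reacted with 1 mM GSH, 0.5 mM CHP, 0.5 mM NADPH and 100 nM glutathione reductase; NADPH fluorescence (340/450 nm) was read at 0 and 15 min.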

[2] = target: Phospholipid hydroperoxide glutathione peroxidase GPX4 (Homo sapiens) (UniProt P36969); assay: Primary qHTS Assay for Inhibitors of Recombinant Selenoprotein Glutathione Peroxidase 4 (GPX4) (AID 1845192); note: nearly all actives have a fitted effect of over 65% in size; for activity change, negative = inhibition: series mostly up to about 50 µM
Procedure, shortened: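 GR-coupled readout: 100 nM GR, 1 mM GSH, 0.5 mM NADPH; NADPH fluorescence (ex 340/em 450 nm) read at t=0 and after 15 min RT. GPX4 200 nM, preincubated 30 min with compound; substrate 0.5 mM CHP.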

[3] = target: Luciferin 4-monooxygenase (Photinus pyralis) (UniProt P08659); assay: Primary firefly luciferase (FLuc) qHTS assay for identification of artifact compounds. (AID 1845220); note: nearly all actives have a fitted effect of over 60% in size; for activity change, negative = inhibition: series mostly up to about 54 µM
Procedure, shortened: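 In this counter-screen for luciferase artifacts, test compounds met substrate (10 uM each luciferin and ATP) before 10 nM enzyme started the reaction. Light output was measured 5 min later.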

[4] = Primary fluorescence-based thiol-reactive (MSTI) qHTS assay for identification of artifact compounds. (AID 1845221);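 note: series mostly up to about 54 µM; thiol-reactive compounds lower the probe fluorescence signal; nearly all actives have a fitted effect of over 65% in size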
Procedure, shortened: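 qHTS titration of compound; 4 uM MSTI, PBS pH 7.4, 2% DMSO; 1 h RT, dark; fluorescence 525/598 nm; normalized to Acetyl-MSTI and MSTI; 4-parameter Hill fit.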

[5] = system: Nanoluciferase (engineered Oplophorus gracilirostris luciferase); assay: Primary Nanoluciferase (NLuc) qHTS assay for identification of artifact compounds. (AID 1845222);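 note: NLuc secreted into diluted conditioned medium of S16 cells; series mostly up to about 54 µM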
Procedure, shortened: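 Using secreted nanoluciferase in S16 culture medium (0.22 um filtered, 1:55 dilution), compounds were preincubated 15 min at RT. Signal was generated with Nano-Glo reagent (1:100) over 5 min.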

[6] = Primary redox qHTS assay for identification of artifact compounds. (AID 1845223)
Procedure, shortened: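 Amplex Red (25 uM) and HRP (250 mU/mL) in HBSS, with compounds for 15 min, then 250 uM DTT for 30 min, room temperature, dark. Fluorescence 525/598 nm read; normalized to DMSO and 10 uM DA3003; Hill fit.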

Glutathione peroxidase 1 (Homo sapiens), sequence (P07203 whole entry, looked up): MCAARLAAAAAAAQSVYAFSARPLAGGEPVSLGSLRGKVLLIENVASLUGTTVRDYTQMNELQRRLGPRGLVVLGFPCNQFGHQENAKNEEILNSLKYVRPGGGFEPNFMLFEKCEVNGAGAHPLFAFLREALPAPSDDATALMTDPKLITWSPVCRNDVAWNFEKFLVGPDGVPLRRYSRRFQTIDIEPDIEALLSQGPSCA
Phospholipid hydroperoxide glutathione peroxidase GPX4 (Homo sapiens), sequence (P36969 whole entry, looked up): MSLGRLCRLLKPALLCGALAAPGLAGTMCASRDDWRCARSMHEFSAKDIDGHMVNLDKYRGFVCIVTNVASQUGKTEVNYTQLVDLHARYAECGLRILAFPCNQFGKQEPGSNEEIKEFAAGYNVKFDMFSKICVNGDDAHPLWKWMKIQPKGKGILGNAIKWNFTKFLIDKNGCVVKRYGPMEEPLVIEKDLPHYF

In the case of `CC(C)C[C@@H]1[C@H](c2ccccc2)OC(=O)N1CCCN1CCCCCC1`, the Potency [1] was “inactive” and the Potency [2] was “inactive”.
In the case of `C[C@H]1C[C@@H]2[C@H]([C@@H](O)C[C@@]3(C)[C@H]2CC[C@]3(O)C(=O)CO)[C@@]2(C)C=CC(=O)C=C12`, the Potency [1] was “inactive” and the Potency [2] was “inactive”.
In the case of `CCC(=O)Oc1ccc2c(c1)CC[C@@H]1[C@@H]2CC[C@@]2(C)[C@H]1C[C@@H](OC(=O)CC)[C@@H]2OC(=O)CC`, the Potency [1] was “inactive” and the Potency [2] was “inactive”.
With `CCCCCOc1ccccc1/C(=C\SC)n1ccnc1` the Potency [1] was “inactive” and the Potency [2] was “inactive”.
For `C#CC(C)(CC)OC(=O)c1ccccc1C(=O)O` (stereo not drawn), the Potency [1] was “inactive” and the Potency [2] was “inactive”.
With `CCOC(=O)C1=C(C)NC(C)=C(C(=O)OCC)C1c1ccccc1/C=C/C(=O)OC(C)(C)C` the Potency [1] was “inactive” and the Potency [2] was “inactive”.
For `COc1ccc(-n2nc(CCC(=O)N(C)O)cc2-c2ccc(Cl)cc2)cc1`, the Potency [1] was “inactive” and the Potency [2] was “inactive”.
In the case of `O=C(Oc1ccccc1)c1ccccc1O`, the Potency [1] was “inactive” and the Potency [2] was “inactive”.
For `NCCCC(N)CC(=O)NCC1NC(=O)C(CO)NC(=O)C(N)CNC(=O)C(C2CCN=C(N)N2)NC(=O)C(=CNC(N)=O)NC1=O` (stereo not drawn) (H-[Dap]S[Dap](ξβ3hOrn)[ΔAla(3-NHCONH2)][X10]; lactam 1-C; configuration not given here), the outcome [1] was “inactive [at 0.4 µM]” and the activity change, negative = inhibition [2] was 3.67% [at 0.409 µM].
In the case of `CN(C)CCCOC1(Cc2ccccc2)CCCCCC1`, the Potency [1] was “inactive” and the Potency [2] was “inactive”.
With `N#C/C(=C1/SC[C@@H](c2ccc(Cl)cc2Cl)S1)n1ccnc1` the Potency [1] was “inactive” and the Potency [2] was “inactive”.
For `N=C(N)c1ccc(OCCCOc2ccc(C(=N)N)cc2)cc1`, the Potency [1] was “inactive” and the Potency [2] was “inactive”.
With `CCCCN(CCN(CCCC)C(=O)N1CCOCC1)C(=O)N1CCOCC1` the Potency [1] was “inactive” and the Potency [2] was “inactive”.
For `CCOc1c(N2CCOCC2)cnn(C)c1=O`, the Potency [1] was “inactive” and the Potency [2] was “inactive”.
With `C[N+]1(C)CCC(OC(=O)C(O)(c2ccccc2)C2CCCC2)C1` (stereo not drawn) the Potency [1] was “inactive” and the Potency [2] was “inactive”.
With `[O-][n+]1cccc(/C(Cl)=N/OC[C@@H](O)CN2CCCCC2)c1` the Potency [1] was “inactive” and the Potency [2] was “inactive”.
For `CN1CC(=O)N2[C@H](c3ccc4c(c3)OCO4)c3[nH]c4ccccc4c3C[C@@H]2C1=O`, the Potency [1] was “inactive” and the Potency [2] was “inactive”.
In the case of `CCCCC/C=C\C/C=C\CCCCCCCC(=O)NC(C)c1ccccc1` (stereo not drawn), the Potency [1] was “inactive” and the Potency [2] was “inactive”.
In the case of `O=C1NCCN1CCN1CCC(c2cn(-c3ccc(F)cc3)c3ccc(Cl)cc23)CC1`, the Potency [1] was “inactive” and the Potency [2] was “inactive”.
With `C/C(=C1\CCOC(=O)S1)N(C=O)Cc1cnc(C)nc1N` the Potency [1] was “inactive” and the Potency [2] was “inactive”.
With `CCC[C@H](N[C@@H](C)C(=O)N1[C@H](C(=O)O)C[C@@H]2CCCC[C@@H]21)C(=O)OCC` the Potency [1] was “inactive” and the Potency [2] was “inactive”.
With `CCCCOCCOC(=O)c1cccnc1` the Potency [1] was “inactive” and the Potency [2] was “inactive”.
In the case of `O=C(C1CCCCC1)N1CC(=O)N2CCCc3ccccc3C2C1` (stereo not drawn), the Potency [1] was “inactive” and the Potency [2] was “inactive”.
For `C/C(=N\O)[C@@H](C)NCC(C)(C)CN[C@H](C)/C(C)=N/O`, the Potency [1] was “inactive” and the Potency [2] was “inactive”.
With `CC(=O)CC/C=C(\C)CC/C=C(\C)CC/C=C(\C)CCC=C(C)C` the Potency [1] was “inactive” and the Potency [2] was “inactive”.
For `CN1CCC(=C2c3ccccc3CCc3cccnc32)CC1`, the Potency [1] was “inactive” and the Potency [2] was “inactive”.
In the case of `CC(=O)OCC(=O)[C@@]1(O)CCC2C3CCC4=CC(=O)CC[C@]4(C)C3[C@@H](O)C[C@@]21C` (stereo partly drawn), the Potency [1] was “inactive” and the Potency [2] was “inactive”.
In the case of `Cn1cnc2c(NCc3ccccc3)nc(NCCO)nc21`, the Potency [1] was “inactive” and the Potency [2] was “inactive”.
In the case of `Cc1cccc(N(C)C(=S)Oc2ccc3c(c2)C2CCC3C2)c1` (stereo not drawn), the Potency [1] was “inactive” and the Potency [2] was “inactive”.
With `C[C@H](CN1CCCC1)C(=O)c1ccc(C(F)(F)F)cc1` the Potency [1] was “inactive”, the Potency [2] was “inactive” and the Potency [3] was “inactive”. For the same compound, the Potency [4] was “inactive”, the Potency [5] was “inactive” and the outcome [6] was “inactive”.
With `CN(C)C(=O)CNC(=O)Cc1ccccc1` the Potency [1] was “inactive”, the Potency [2] was “inactive” and the Potency [3] was “inactive”. For the same compound, the Potency [4] was “inactive”, the Potency [5] was “inactive” and the outcome [6] was “inactive”.
For `CCOC(=O)[C@H](CCc1ccccc1)N[C@@H](C)C(=O)N(CC(=O)O)C1Cc2ccccc2C1`, the Potency [1] was “inactive” and the Potency [2] was “inactive”.
With `N#CSCC(=O)O` the Potency [1] was “inactive” and the Potency [2] was “inactive”.
For `O=C(NN1CCCC1)NS(=O)(=O)c1ccc(Cl)cc1`, the Potency [1] was “inactive”, the Potency [2] was “inactive” and the Potency [3] was “inactive”. The Potency [4] was “inactive”, the Potency [5] was “inactive” and the outcome [6] was “inactive”.
For `CCCCNc1ccc(C(=O)OCCN(CC)CC)cc1`, the Potency [1] was “inactive”, the Potency [2] was “inactive” and the Potency [3] was “inactive”. For the same compound, the Potency [4] was “inactive”, the Potency [5] was “inactive” and the outcome [6] was “inactive”.
In the case of `COc1cc(C(=O)OC(COCCC(C)C)CN2CCOCC2)cc(OC)c1OC` (stereo not drawn), the Potency [1] was “inactive”, the Potency [2] was “inactive” and the Potency [3] was “inactive”. For the same compound, the Potency [4] was “inactive”, the Potency [5] was “inactive” and the outcome [6] was “inactive”.
In the case of `CC[N+]1(CC)CCC(=C(c2ccccc2)c2ccccc2)C1C` (stereo not drawn), the Potency [1] was “inactive”, the Potency [2] was “inactive” and the Potency [3] was “inactive”. The Potency [4] was “inactive”, the Potency [5] was “inactive” and the outcome [6] was “inactive”.
